From PubChem
sPLA2-III inh: Blocks human group III sPLA2 activity | Q9NZ20 | QFRET BODIPY PC-A2 liposome hydrolysis, fluorescence | inhibition, % at 12.2 µM | 370,000 tested, 0.56% active | AID 743126;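 active = inhibition above mean plus 3 SD of compounds lying within the high and low control bounds, cut at about 19% in these data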;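 note: 0% = median of test compound wells and 100% = no enzyme DMSO wells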
Target sequence (Q9NZ20 whole entry, looked up): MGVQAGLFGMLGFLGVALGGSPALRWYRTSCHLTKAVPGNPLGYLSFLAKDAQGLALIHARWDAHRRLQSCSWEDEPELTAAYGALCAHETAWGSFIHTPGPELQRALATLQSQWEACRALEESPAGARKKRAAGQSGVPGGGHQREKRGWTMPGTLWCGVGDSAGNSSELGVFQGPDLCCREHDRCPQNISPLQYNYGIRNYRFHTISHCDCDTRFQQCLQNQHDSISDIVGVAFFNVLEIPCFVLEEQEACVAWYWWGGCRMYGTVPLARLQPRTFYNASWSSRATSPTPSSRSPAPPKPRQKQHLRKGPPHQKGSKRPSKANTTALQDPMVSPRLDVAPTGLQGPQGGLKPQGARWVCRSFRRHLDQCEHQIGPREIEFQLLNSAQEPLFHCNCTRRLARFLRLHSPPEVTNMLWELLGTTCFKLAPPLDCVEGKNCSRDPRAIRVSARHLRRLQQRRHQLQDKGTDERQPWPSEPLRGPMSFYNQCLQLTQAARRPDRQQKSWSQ
rCAG RNA binder: molecules binding r(CAG) RNA repeats; inhibition, % at 3 µM; r(CAG) RNA repeat, TO-PRO-1 dye displacement fluorescence; 370,000 tested, 1.3% active;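 active = inhibition above the plate cutoff, the mean of all test compounds on that plate plus 3 SD, cut at about 35% in these data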;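 note: 0% = DMSO alone and 100% = 100 µM mitoxantrone as full dye displacement; higher means more dye released from RNA so lower well fluorescence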
bovine MsrA act: bovine methionine sulfoxide reductase A activation; purified bovine MsrA, absorbance read-out; activation, % at 10.6 µM; 360,000 tested, 0.3% active; AID 602163; in the data active = activation above about 7.5%;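 note: 0% = vehicle and 100% = reference activator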
MsrA inhibitor: bovine MsrA inhibition | purified bovine MsrA, absorbance read-out | inhibition, % at 15.5 µM | 360,000 tested, 0.75% active; in the data active = inhibition above about 4.5%;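 note: 0% = vehicle wells with enzyme and 100% = reference inhibitor wells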
PG9 Ab binder: small molecules binding HIV-1 gp120 antibody PG9. TR-FRET gp120-PG9 antibody binding. inhibition, % at 6.7 µM. 360,000 tested, 0.43% active; in the data active = inhibition above about 8.5%
rCAG binder conf: r(CAG) RNA repeat binding, confirmation. TO-PRO-1 dye displacement fluorescence. shares compounds with rCAG RNA binder. AID 652065. 4,300 tested, 70% active. inhibition, % at 3 µM;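 active = inhibition above a per-plate cutoff, the mean inhibition of sample wells plus 3 SD, cut at about 35% in these data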;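 note: loss of TO-PRO-1 fluorescence as compound displaces dye from 1x1 AA loop RNA; 0% = DMSO only wells and 100% = 100 µM mitoxantrone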
DNA CAG counter: counter-screen for rCAG RNA binders: DNA CAG dye complex inhibitors | d(CAG) DNA oligo TO-PRO-1 dye displacement, fluorescence | inhibition, % at 3 µM | shares compounds with rCAG RNA binder | 4,300 tested, 94% active;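 active = inhibition above its plate's cutoff, the mean test-well inhibition plus 3 SD, cut at about 4.8% in these data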;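 note: 0% = DNA dye mix with DMSO and 100% = 100 µM mitoxantrone; hits displace the dye from DNA and so lower well fluorescence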
* hit, by the source's call; / = no result shown. Hits are enriched below; roughly 3.2% of the tested compounds scored in any of these assays.

SMILES	sPLA2-III inh	rCAG RNA binder	bovine MsrA act	MsrA inhibitor	PG9 Ab binder	rCAG binder conf	DNA CAG counter
Cc1ccc([C@H]2C(C(=O)O)=CC[C@@H](c3ccc(C)cc3)N2S(=O)(=O)c2ccccc2C)cc1	-30.3	74.6*	-1.3	-0.5	-2.4	62.4*	26.6*
CC(=O)N1CCc2cc(S(=O)(=O)NCCC(=O)NCc3ccc(Cl)cc3)ccc21	3.4	7.3	/	/	/	/	/
CCN(C(=O)CSc1nc2cc(C(=O)O)ccc2c(=O)n1Cc1ccccc1)c1ccccc1	-4.9	38.2*	-1.3	-0.4	-1.5	53.3*	15.9*
CC1=Nc2ccccc2/C1=C/c1nc(-c2ccc(C)s2)oc1O	-12.1	46.2*	-2.0	1.1	-3.3	41.9*	21.5*
COc1ccc(-c2cc(C(=O)Nc3ccc(S(=O)(=O)Nc4ncccn4)cc3)c3ccccc3n2)cc1	-0.1	57.6*	-3.3	2.2	-0.6	56.5*	21.7*
O=S1(=O)N[C@H](Cc2ccccc2)COc2cc(N3CCCC3)ccc21	0.7	3.3	/	/	/	/	/
CN1C(=O)C[C@@](C#N)(C(=O)NCc2ccc3c(c2)OCO3)[C@H]1c1ccccc1	1.3	-0.6	/	/	/	/	/
COc1ccc(CCN(Cc2cccs2)S(=O)(=O)c2ccc(C(=O)O)cc2)cc1OC	-13.8	36.5*	-1.2	-0.1	-1.2	37.1*	5.5*
O=C(CCCCCn1c(=S)[nH]c2ccccc2c1=O)NCc1ccc2c(c1)OCO2	3.2	2.8	0.8	0.7	4.6	/	/
Cc1cc2nc(-c3ccc(=O)[nH]c3)n(C)c2cc1C	-8.6	3.5	0.2	0.6	-1.9	/	/
CN(C)[C@H]1CCN(c2ccc3c(c2)OCCCN(C2CC2)S3(=O)=O)C1	3.9	2.8	/	/	/	/	/
O=C(O)c1ccc(N/N=C/c2ccc(-c3ccccc3Cl)o2)cc1	-45.5	64.7*	-3.0	2.5	-2.7	41.4*	11.3*
Nn1c(SCC(=O)Nc2cccc3ccccc23)nnc1-c1n[nH]c2c1CCC2	-5.5	3.0	/	/	/	/	/
O=C1OC(c2ccc3ccccc3c2O)(c2ccc3ccccc3c2O)c2ccccc21	-37.8	63.3*	-0.2	0.0	0.9	70.0*	35.0*
CCN(CC)c1ccc(/C=N/NC(=O)c2cccc(S(=O)(=O)N3CCOCC3)c2)c(O)c1	4.5	4.5	-3.4	4.0	2.3	/	/
O=C(CCl)N1N=C(c2ccco2)CC1c1ccco1 (stereo not given)	2.7	15.0	-13.8	1.0	0.8	/	/
COc1cc(NS(=O)(=O)c2ccc(N/C=C(\C=O)c3nc4ccccc4o3)cc2)nc(OC)n1	-21.0	35.1*	-0.3	1.6	-1.4	38.7*	11.4*
COc1cc(-c2cc(C(=O)Nc3ccc(S(=O)(=O)Nc4ncccn4)cc3)c3ccccc3n2)cc(OC)c1OC	-5.7	5.3	-1.3	-1.4	0.9	/	/
COc1ccccc1C(=O)Nc1ccc(S(=O)(=O)Nc2onc(C)c2C)cc1	-9.9	13.2	-0.1	0.3	-2.5	/	/
N#C/C(=C\c1ccc([N+](=O)[O-])o1)C(=O)Nc1ccc(F)cc1	-11.7	51.6*	-3.4	0.2	-3.8	29.6	14.0*
N#Cc1ccc(NC(=O)OC2CCC23CCC(c2ccccc2)CC3)cc1 (stereo not given)	-6.3	7.0	/	/	/	/	/
NNc1nc2sc3c(c2c(=O)[nH]1)CCc1ccccc1-3	10.3	44.1*	-9.8	1.0	-0.1	14.7	8.4*
Cc1ccc([C@H]2C(C(=O)O)=CC[C@@H](c3cccc(Cl)c3)N2S(=O)(=O)c2ccc(C)cc2)cc1	-8.8	18.7	1.2	-0.6	0.3	/	/
Cc1nc2c(C(=O)NCCC(C)C)c[nH]n2c(=O)c1Cc1ccccc1F	-107.8	68.8*	1.2	-0.4	-1.1	76.2*	41.9*
COc1cccc(-c2nc(NCc3ccccc3)c3ccccc3n2)c1O	-5.1	38.2*	-2.3	-0.3	-1.0	30.9	14.6*
SMILES	sPLA2-III inh	rCAG RNA binder	bovine MsrA act	MsrA inhibitor	PG9 Ab binder	rCAG binder conf	DNA CAG counter
COc1ccc(-c2nnc(SCC(=O)Nc3ccc(C(=O)O)cc3)n2-c2ccc(Cl)cc2)cc1	-22.9	46.5*	0.3	-0.8	-0.1	49.6*	15.2*
CCOc1ccc(/C=C2/SC(=S)N(C(C(=O)O)c3ccccc3)C2=O)cc1OCC (stereo not given)	-8.7	11.3	-4.2	-0.3	-3.7	/	/
CC(=O)CC[C@H]1CC[C@]2(CCCN(S(=O)(=O)C3CCCCC3)C2)O1	5.5	1.0	/	/	/	/	/
CNC(=O)c1ccc(Nc2nc(-c3ccccc3)nc3ccccc23)cc1	-5.0	15.4	-4.0	2.0	2.4	/	/
COc1cccc(CNC(=O)Cn2c(-c3ccccc3)cc(C(C)=O)c2C)c1OC	-1.3	2.5	/	/	/	/	/
O=[N+]([O-])c1cc(Br)ccc1NS(=O)(=O)c1ccccc1	-23.8	13.1	-2.1	0.0	1.4	/	/
CCC(Sc1ncccc1C(=O)O)C(=O)N1CCCC1 (stereo not given)	4.5	42.8*	-12.3	-1.6	1.1	3.1	-0.4
O=C(Nc1ccc(C(F)(F)F)cc1)OC1CC2CC1[C@H]1CCCCN1[C@H]2Cc1ccccc1 (stereo not given in full)	1.0	7.4	/	/	/	/	/
Cc1cc(-n2c(C)cc(C(=O)CSc3ccccn3)c2C)no1	1.6	5.4	-3.3	1.8	-1.1	/	/
Cc1ccc(-n2[nH]c(C)c(C=Nc3ccc(S(=O)(=O)Nc4nccs4)cc3)c2=O)cc1C	-10.0	56.1*	-3.0	0.4	-2.0	75.4*	38.0*
COc1ccc(-c2nc(SCc3ccc(C#N)cc3)[nH]c(=O)c2C#N)cc1	-6.1	11.6	-2.6	1.0	-1.5	/	/
O=C(O)c1cccc(N2C(=O)C3C4C=CC(C4=C(c4ccccc4)c4ccccc4)C3C2=O)c1 (stereo not given)	-37.7	34.7*	-1.3	-1.1	0.6	46.8*	11.5*
COC(=O)c1cc(C(c2ccccc2O)C2CCCO2)n2cccc(C(C)(C)C)c12 (stereo not given)	2.2	6.8	/	/	/	/	/
CCCC(C(=O)Nc1ccc(S(=O)(=O)Nc2nccs2)cc1)c1ccccc1 (stereo not given)	-45.2	48.7*	0.7	0.0	-0.7	35.7*	9.7*
Cc1ccc(/C=N/Nc2ccc(C(=O)O)cc2)o1	-2.0	-0.5	-18.0	3.8	-10.1	/	/
Cc1ccc(/C=N/Nc2cccc(C(=O)O)c2)s1	-20.0	35.7*	-1.6	3.6	-10.1	19.1	4.8*
Cc1ccsc1/C=N/NC(=O)c1cccc(S(=O)(=O)Nc2ccccc2Cl)c1	-11.6	46.8*	-8.3	1.4	-1.3	39.9*	14.4*
COc1ccc(-c2nnc(SCC(=O)Nc3ccc(S(=O)(=O)Nc4cc(C)nc(C)n4)cc3)n2-c2ccc(OC)cc2)cc1	-38.1	48.8*	/	/	/	43.6*	15.2*
